# Results taken from PubChem BioAssay (EPA / NIEHS).
# “And” between values parts separate entries of the source, which are not always exact repeats. Identical values can stand only once. The source made the active and inactive calls. The calls were made as follows: active = hit-call score of the fitted dose curve at least 0.9, where 1 is the maximum; inactive = score below 0.9.
# Read-out: Interleukin-1 alpha (IL1a), IL1A (gene 3552)
# Assay: BSK_LPS_IL1a: BioMAP Diversity Plus: LPS Assay for Interleukin-1 alpha (IL1a) Biomarker Activity (AID 2283080)
# Details: primary human HUVEC with PBMC; actives raise or lower the signal
# Procedure: BSK_LPS is a cell-based, multiplexed-readout assay that uses umbilical vein endothelium and peripheral blood mononuclear cells, a human vascular primary cell co-culture, with measurements taken at 24 hours after chemical dosing in a 96-well plate.BSK_LPS_IL1a is an assay component measured in the BSK_LPS assay. It measures IL-a antibody related to regulation of gene expression using ELISA technology.Data from the assay component BSK_LPS_IL1a was analyzed into 1 assay endpoint. This assay endpoint, BSK_LPS_IL1a, was analyzed with bidirectional fitting relative to DMSO as the negative control and baseline of activity. Using a type of binding reporter, gain or loss-of-signal activity can be used to understand changes in the signaling as they relate to the gene IL1A. Furthermore, this assay endpoint can be referred to as a primary readout, because this assay has produced multiple assay endpoints where this one serves a signaling function. To generalize the intended target to other relatable targets, this assay endpoint is annotated to the cytokine intended target family, where the subfamily is interleukins.
# The levels of cell surface (or secreted, indicated by the prefix "s") biomarker endpoints were measured by ELISA. Overt cytotoxicity to cells in confluent adherent cultures (all systems other than the BT system) was assessed by measuring total protein levels using sulforhodamine B (SRB) staining in parallel cultures at the time of biomarker measurements, indicated as SRB endpoints. For proliferation assays for adherent cell types, individual cell types are cultured at sub-confluence and relative cell numbers quantified by SRB staining at time points optimized for each system (48 h: 3C and CASM3C systems; 72 h: BT and HDF3CGF systems; 96 h: SAg system). SRB was performed by staining cells with 0.1% SRB after fixation with 10% TCA and reading wells at 560 nm.Viability and proliferation of PBMC (T cells) was quantified by Alamar Blue reduction for the SAg and BT systems. For PBMC viability (referred to as PBMC Cytotoxicity within the assay endpoint names), cells were plated (75,000/well in a 96-well plate) and then chemical samples added for 1 h before addition of activators, SEB and TSST-1 (20 ng/mL final concentration each). Cells were incubated for 90 h. Then, Alamar Blue (20 uL/well) (Invitrogen, Cat DAL1100) was added for 6 h, and the plates were read with a fluorescence microplate reader at 546/580 nm (excitation/emission). For PBMC proliferation, cells were plated and activated as above but incubated for only 16 h prior to addition of Alamar Blue. Plates were read after 6 h.
Structure (SMILES),outcome,AC50
C#CCOC(=O)[C@@H](C)Oc1ccc(Oc2ncc(Cl)cc2F)cc1,inactive,–
CC(=O)[C@H]1CC[C@H]2[C@@H]3CCC4=CC(=O)CC[C@]4(C)[C@H]3CC[C@]12C,inactive,–
N[C@@H](Cc1cc(I)c(Oc2ccc(O)c(I)c2)c(I)c1)C(=O)O,inactive,–
CCOC(=O)c1ccc(O)cc1,inactive,–
CCOC(=O)COc1cc(-n2ncc(C(F)(F)F)c(C)c2=O)c(F)cc1Cl,inactive,–
CCCCCOC(=O)COc1cc(N2C(=O)C3=C(CCCC3)C2=O)c(F)cc1Cl,inactive,–
C#C[C@]1(O)CC[C@H]2[C@@H]3CCC4=CC(=O)CC[C@@H]4[C@H]3CC[C@@]21CC,inactive,–
CC(C)CCCCCCc1ccc(O)cc1,–,6.77 µM (active)
O=C(O)c1ccccc1,inactive,–
CCSC(=O)N(CC(C)C)CC(C)C,inactive,–
OB(O)O,inactive,–
C[C@]12C[C@H](O)[C@H]3[C@@H](CCC4=CC(=O)CC[C@@]43C)[C@@H]1CC[C@@H]2C(=O)CO,inactive,–
c1ccc2[nH]c(-c3cscn3)nc2c1,inactive,–
O=C(c1ccc(O)cc1O)c1ccc(O)cc1O,inactive,–
CC1(C)C(C=C(Cl)Cl)C1C(=O)OCc1cccc(Oc2ccccc2)c1 (stereo not given),inactive,–
COC(=O)CSc1cc(N=c2sc(=O)n3n2CCCC3)c(F)cc1Cl,inactive,–
CCCCC(CC)CN1C(=O)C2C3C=CC(C3)C2C1=O (stereo not given),inactive,–
COC(=O)c1ccc(CNS(C)(=O)=O)cc1S(=O)(=O)NC(=O)Nc1nc(OC)cc(OC)n1,inactive,–
CCCCC(CC)COC(=O)c1ccccc1C(=O)O (stereo not given),inactive,–
S=C(S)NCCNC(=S)S.[Mn+2].[S-]C([S-])=NCCN=C([S-])[S-].[Zn+2],inactive,–

Structure (SMILES),outcome,AC50
CCOC(=O)C(C)Oc1ccc(Oc2nc3ccc(Cl)cc3o2)cc1 (stereo not given),inactive,–
C[C@]12CC[C@@H]3c4ccc(O)cc4C[C@@H](CCCCCCCCCS(=O)CCCC(F)(F)C(F)(F)F)[C@H]3[C@@H]1CC[C@@H]2O (stereo not given in full),inactive,–
Oc1ccc(C(c2ccc(O)cc2)C(Cl)(Cl)Cl)cc1,–,24.8 µM (active)
CCCCOC(=O)C(C)Oc1ccc(Oc2ccc(C(F)(F)F)cn2)cc1 (stereo not given),inactive,–
CCCOC(=O)c1ccc(C(=O)OCCC)nc1,inactive,–
CCOC(=O)[C@H](C)Oc1ccc(Oc2nc3ccc(Cl)cc3o2)cc1,inactive,–
CN(C)C(=O)Nc1ccc(Cl)c(Cl)c1,inactive,–
CSC(=O)c1cccc2nnsc12,inactive,–
CCCCOCCOCCOCc1cc2c(cc1CCC)OCO2,inactive,–
O=C(O)C1(C(=O)Nc2ccc(Cl)cc2Cl)CC1,inactive,–
CC(C)(C)[C@@H](O)[C@@H](Cc1ccc(Cl)cc1)n1cncn1,–,3.97 µM (active)
CCN(Cc1c(F)cccc1Cl)c1c([N+](=O)[O-])cc(C(F)(F)F)cc1[N+](=O)[O-],inactive,–
CCCOC(=O)NCCCN(C)C,inactive,–
N#CSCSc1nc2ccccc2s1,–,1.51 µM (active) and 4.83 µM (active)
C=CCOC(Cn1ccnc1)c1ccc(Cl)cc1Cl (stereo not given),inactive,–
CCCN(CCC)c1c([N+](=O)[O-])cc(C(F)(F)F)c(N)c1[N+](=O)[O-],inactive,–
CCCCOC(=O)[C@@H](C)Oc1ccc(Oc2ccc(C(F)(F)F)cn2)cc1,inactive,–
COC(=O)c1ccccc1S(=O)(=O)NC(=O)Nc1nc(OC(F)F)cc(OC(F)F)n1,inactive,–
O=C(c1ccccc1)C1CCCCC1,inactive,–
COCCO,inactive,–
